Among the data in PubChem BioAssay AID1347417 (National Center for Advancing Translational Sciences (NCATS), 2020) are Potency and activity, negative = inhibition values, retold here.

Molecules are shown by their SMILES. Out of some 120,000 compounds screened, about 5,300 (4.4%) were called active. Not shown: some 22% with an inconclusive outcome. Calls follow the shape of the dose curve; as a rule, active = well fitted inhibition curve with a large enough effect; inconclusive = small, poorly fitted or top-dose-only effect; inactive = no such curve, though single readings can be large or run the other way. Shown is part of a subset that was picked to be rich in actives. Where a call stands in place of a potency, no number is given.
Potency is read from the fitted curve at half-maximal effect.

This test in a line: qHTS Primary assay for Inhibitors of Plasmodium falciparum Dd2 growth in vitro. Also: nearly all actives have a fitted effect of over 65% in size. The note with it: P. falciparum Dd2 growth, SYBR Green, 72 h; series mostly up to 28.9 µM. In outline:
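Infected erythrocytes (Dd2, 0.3% parasitemia, 2.5% hematocrit final) are added to compound in RPMI-1640/Albumax II medium, grown 72 h at 37C in low oxygen, then lysed with saponin/Triton-X containing SYBR Green and read by fluorescence.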
In the case of `COc1ccc(CCC(=O)N2CCC(Cc3nncn3C(C)C)C2)cc1` (stereo not given), the Potency entry was “inactive”.
As for `CC(=O)N1CCN(Cc2ccc(C(F)(F)F)c(F)c2)CC(O)C1` (stereo not given), the Potency entry was “inactive”.
For `O=C(NCc1ccc(F)cc1)N1CCCC(Cc2noc(-c3ccncc3)n2)C1` (stereo not given), the Potency entry is “inactive”.
Regarding `COc1ccc(-c2noc([C@@H]3CCCN3C(=O)CCc3ccccc3)n2)cc1`, the Potency result is “inactive”.
For the compound `CCC(=O)N1N=C(c2ccc(OC)cc2)CC1c1cn(-c2ccccc2)nc1-c1cccs1` (stereo not given), the Potency was 11.2 µM (active).
With `CCN(CC)CCNC(=O)CN1N=C(c2ccc(OC)cc2)CCC1=O`, the Potency entry is “inactive”.
In the case of `COC[C@@H]1CN(S(=O)(=O)c2cccc(F)c2)C[C@H]1c1ccncc1`, the Potency result is “inactive”.
On to `O=C(c1ccccn1)N1CCC(N(C(=O)NCCc2ccccc2)C2CCOCC2)CC1`, for which the Potency result is “inactive”.
As for `OC[C@@H]1CN(Cc2cccnc2)C[C@H]1c1ccncc1`, the Potency entry was “inactive”.
With `CN(C)c1ccc2ncc(Nc3ccccc3F)n2n1`, the Potency entry was “inactive”.
As for `COc1ccc(-c2ccc3ncc(Nc4ccc(C(F)(F)F)cc4)n3n2)cn1`, the Potency entry is “inactive”.
`COc1ccccc1Nc1cnc2ccc(-c3ccc(OC)c(OC)c3)nn12`: the Potency was 1.12 µM (active).
As to `CC(=O)N1CCN(Cc2cc(F)ccc2Cl)CC(O)C1` (stereo not given), the Potency result is “inactive”.
As for `CN(Cc1ccccc1)C(=O)C1CCCN(c2cnn(Cc3ccccc3)c(=O)c2)C1` (stereo not given), the Potency entry is “inactive”.
Take `COc1cccc([C@H]2CN(c3cc(C)nc(N)n3)[C@@H]3C4CCN(CC4)[C@H]23)c1`: the Potency is 11.2 µM (active).
The same measure, in the same setting: in the case of `COc1ccc([C@@H]2CN(C(=O)c3c(C)noc3C)[C@@H]3C4CCN(CC4)[C@@H]32)cc1` it was “inactive”; in that of `Cc1ccc([C@@H]2CN(Cc3ncc[nH]3)[C@@H]3C4CCN(CC4)[C@@H]32)cc1`, “inactive”; in that of `O=C(Cn1nc2c(cc1=O)CCCC2)NC1CCN(C(=O)c2cc3ccccc3[nH]2)CC1`, “inactive”.
As for `C[C@@H]1CN(C(=O)c2ccsc2)C[C@H]1c1nc(-c2ccncc2)no1`, the Potency result was “inactive”.
For the compound `O=C1NCc2ccccc2CC12CCCN(Cc1ccc(F)cc1O)C2` (stereo not given), the Potency was 4.47 µM (active).
`COc1ccc(CN2CCC3(Cc4ccccc4CNC3=O)C2)cc1OC` (stereo not given): the Potency entry is “inactive”.
As to `O=C1NCc2ccccc2CC12CCCN(CC1CCCCC1)C2` (stereo not given), the Potency result was “inactive”.
The same measure, in the same setting: in the case of `CCOc1cc(C2C(C(=O)Nc3ccc(OC)cc3)=C(C)Nc3nc(SC)nn32)ccc1O` (stereo not given) it was “inactive”; in that of `CCOc1ccc(C2C(C(=O)Nc3ccc(Cl)cc3)=C(C)Nc3nc(C(F)(F)F)nn32)cc1` (stereo not given), 2.82 µM (active); in that of `CCOc1ccccc1NC(=O)C1=C(C)Nc2ncnn2C1c1ccc(NC(C)=O)cc1` (stereo not given), “inactive”.
In the case of `COc1cccc(CCC(=O)N2CCCC2c2nc(C3CCOCC3)no2)c1` (stereo not given), the Potency result was “inactive”.
With `c1cc(CN2CCCCCC2)cc(-c2nc(C3CCOC3)no2)c1` (stereo not given), the Potency is 8.91 µM (active).
Regarding `O=C(NC1CCCC1)N1CCC(c2noc(-c3ccccc3)n2)C1` (stereo not given), the activity, negative = inhibition is 13.8% [at 5.79 µM] (inactive).
As for `Cc1ccc(C2CC(=O)Nc3c2c(C2CC2)nn3C)c(C)c1F` (stereo not given), the Potency result was “inactive”.
With `COc1cc2nc(NCC(C)c3ccccc3)n3nc(-c4ccccc4)nc3c2cc1OC` (stereo not given), the Potency was 3.55 µM (active).
The same measure, in the same setting: under `COc1ccc(Cl)cc1NC(=O)CSc1nc2ccccc2c2nc(-c3ccccc3)nn12` stands “inactive”.
Same read-out and setting: in the case of `COc1cc2nc(SCC(=O)Nc3ccccc3F)n3nc(-c4ccccc4)nc3c2cc1OC` it was “inactive”; in that of `COc1cccc(N2C(=O)NC(=NC3CCCCC3)C23CCN(CC2CC2)CC3)c1`, “inactive”.
Regarding `Cc1ccc(C(=O)N2CCC(CCC(=O)NC3CCCCC3)CC2)cc1`, the Potency entry was “inactive”.
As for `Cc1ccc(S(=O)(=O)N2CCCC(CCC(=O)NC3CCCCC3)C2)cc1` (stereo not given), the Potency is 12.6 µM (active).
On the same count and under the same terms, in the case of `O=C(CCC1CCCN(S(=O)(=O)c2ccc(F)cc2)C1)NC1CCS(=O)(=O)C1` (stereo not given) it was “inactive”; in that of `Cc1nc([C@@H]2CN(C(=O)CCCc3nc4ccccc4s3)C[C@H]2C(N)=O)n[nH]1`, “inactive”.
As to `CCNC(=O)N[C@H]1C[C@@H](Cc2cc(CC(C)C)on2)C1(C)C`, the Potency entry is “inactive”.
Same read-out and setting: in the case of `CCC(CC)C(=O)N[C@H]1C[C@@H](Cc2cc(COc3ccccc3)on2)C1(C)C` it was “inactive”; in that of `CC1(C)[C@H](Cc2cc(CC3CCCCC3)on2)C[C@@H]1NC(=O)C1CCC1`, 11.2 µM (active); in that of `Cc1cc(CN(C)C(=O)C2C3C(=O)N(Cc4ccc(C)c(C)c4)C[C@@]34C=C[C@@H]2O4)no1` (stereo not given in full), “inactive”.
Still for that read-out and setting: under `Cc1cccc(Nc2nc(C)nc(N)c2S(=O)(=O)c2ccccc2)c1` stands “inactive”.
Regarding `COc1ccc(S(=O)(=O)c2c(Nc3cccc(Cl)c3)sc(C(=O)c3ccccc3)c2N)cc1`, the Potency was 8.91 µM (active).
On to `COc1ccc(S(=O)(=O)c2c(Nc3ccc(C)cc3)sc(C(=O)c3ccc(C)cc3)c2N)cc1`, for which the Potency was 10 µM (active).
As to `COc1cccc(C(=O)c2sc3nc(-c4ccccc4)cc(C(F)(F)F)c3c2N)c1`, the Potency entry was “inactive”.
Consider `Cc1ccc(CN2C[C@H]3CN(C(=O)c4ccc5c(c4)OCO5)CCN3C2=O)cc1`, for which the Potency result was “inactive”.
As to `COc1ccc(N2C(=O)CSC23CCN(C(=O)c2ccc(C)cc2)CC3)cc1`, the Potency result is “inactive”.
Same read-out and setting: under `Cc1ccc(S(=O)(=O)c2c(Nc3cccc(Cl)c3)sc(C(=O)c3ccc4c(c3)OCO4)c2N)cc1` stands 7.94 µM (active).
As for `CCOC(=O)c1ccc(NC(=O)CCS(=O)(=O)c2ccc(C)cc2)cc1`, the Potency entry is “inactive”.
As to `CCOC(=O)c1[nH]ncc1C1CC(=O)Nc2c1cnn2Cc1cccnc1` (stereo not given), the Potency result was “inactive”.
Turning to `C[S+](=O)([O-])N1CCC(Cn2ccc3c(N4CCOCC4)nc(-c4cccc(O)c4)cc32)CC1`, the Potency result is “inactive”.
As for `CN1CCc2c([nH]c3ccccc23)C12CCN(C(=O)c1nccc3ccccc13)CC2`, the Potency result is “inactive”.
Regarding `CCC(CC)C(=O)N1CC(C(=O)N(C)C)C2(CCOCC2)C1` (stereo not given), the Potency entry is “inactive”.
In the case of `Cc1cccc(C)c1NC(=O)Cn1ccn2nc(-c3ccccc3)c(CO)c2c1=O`, the Potency result is “inactive”.
On to `O=C1CO[C@H]2CN(C3CCOCC3)C[C@H]2N1c1ccccc1`, for which the Potency result is “inactive”.
On the same count and under the same terms, in the case of `Fc1ccc(-c2nc(Nc3cccc(Cl)c3)nc3c2COc2ccccc2-3)cc1` it was 11.2 µM (active).
Take `COc1ccc(-c2cc(-c3ccccc3)nc3c2COc2ccc(Cl)cc2-3)cc1`: the Potency result was “inactive”.
The same measure, in the same setting: under `COc1ccc(-c2cc(-c3ccc(F)cc3)nc3c2COc2ccccc2-3)cc1` stands “inactive”; under `COc1ccc(Cl)cc1C(=O)N1CCN(c2cc(C(F)(F)F)nc(C)n2)CC1`, “inactive”; under `COc1ccc(C(=O)N2CCOC3(CCN(C(=O)c4c(C)noc4C)CC3)C2)cc1`, “inactive”.
